# Test results reported in PubChem BioAssay (NCATS).
# Results filed as inconclusive are left out. Where a call stands in place of a potency, no number is given. Values without a mark were called inactive. The source made the active and inactive calls. Calls come from the whole dose curve; as a rule, active = well fitted curve in the direction sought with a large enough effect; inconclusive = small, poorly fitted or top-dose-only effect, or another doubt; inactive = no such curve, though single readings can be large; an effect the other way counts as inactive or inconclusive.
# Assays:
# JEG-3 = assay: Primary qHTS to identify gynecologic anti-cancer compounds using libraries of approved drugs and bioactive compounds (AID 1345084); settings: Gynecologic cancer cell panel viability, ATPlite luminescence, 48 h; series mostly up to 57.5 µM; note: nearly all actives have a fitted effect of over 55% in size
# Outline: (§1)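 Cytotoxicity screen measuring ATP content by luciferase luminescence. Each compound is applied at five concentrations for 48 h at 37 C with 5% CO2.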
# OV90 = assay: as above; settings: Gynecologic cancer cell panel viability, ATPlite luminescence, 48 h; series mostly up to 57.5 µM
# Outline: as §1
# PA-1 = assay: as above; settings: Gynecologic cancer cell panel viability, ATPlite luminescence, 48 h; series mostly up to 57.5 µM
# Outline: as §1
# Tov-21-G = assay: as above; settings: Gynecologic cancer cell panel viability, ATPlite luminescence, 48 h; series mostly up to 57.5 µM
# Outline: as §1
# Tov112D = assay: as above; settings: Gynecologic cancer cell panel viability, ATPlite luminescence, 48 h; series mostly up to 57.5 µM
# Outline: as §1
# [1] = qHTS assay to identify inhibitors of the type 1 interferon - major histocompatibility complex class I in skeletal muscle: Counter screen cell viability and HiBit confirmation (AID 1347412); settings: iHSKM muscle cells + IFN-b, HiBiT or CellTiter-Glo, 24 h; note: nearly all actives have a fitted effect of over 60% in size
# Outline: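 Luminescence read-out: Nano-Glo HiBiT lytic signal from C-terminally HiBiT-tagged HLA-B in CRISPR-edited human myoblasts, plus CellTiter Glo ATP as viability counter screen. IFN-beta 4.0 ng/ml; 24 hrs treatment at 37 C, 5% CO2.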
# Potency is the fitted concentration of half-maximal effect.
smiles,measurement,setting,value
CC1OC(OC2C(OC3C(O[C@H]4CC[C@@]5(C)C(CC[C@]6(C)C5C(=O)C=C5C7CC(C)(C)CC(O)[C@]7(C)CC[C@]56C)C4(C)C)OC(C(=O)O)C(O)C3O)OCC(O)C2O)C(O)C(O)C1O (some centres not stated),"activity change, negative = cytotoxicity",JEG-3,-7.16% [at 11.6 µM]
same,"activity change, negative = cytotoxicity",OV90,-4.31% [at 11.6 µM]
same,"activity change, negative = cytotoxicity",PA-1,-3.12% [at 11.6 µM]
same,"activity change, negative = cytotoxicity",Tov-21-G,2.59% [at 11.6 µM]
same,"activity change, negative = cytotoxicity",Tov112D,-1.77% [at 11.6 µM]
OC[C@H]1O[C@@H](O[C@H]2[C@H](OCc3ccccc3)O[C@H](CO[C@@H]3OC[C@@H](O)[C@H](O)[C@H]3O)[C@@H](O)[C@@H]2O)[C@H](O)[C@@H](O)[C@@H]1O,Potency,JEG-3,inactive
same,Potency,OV90,inactive
same,Potency,PA-1,inactive
same,Potency,Tov-21-G,inactive
same,Potency,Tov112D,inactive
Cc1cc(NC(=O)Nc2ccc(F)c(F)c2)n(-c2ccccc2)n1,Potency,JEG-3,inactive
same,Potency,OV90,inactive
same,Potency,PA-1,inactive
same,Potency,Tov-21-G,inactive
same,Potency,Tov112D,inactive
CO[C@H]1C[C@@H]2CC[C@@H](C)[C@@](O)(O2)C(=O)C(=O)N2CCCC[C@H]2C(=O)O[C@H]([C@H](C)C[C@H]2CC[C@@H](OP(C)(C)=O)[C@H](OC)C2)CC(=O)[C@H](C)/C=C(\C)[C@@H](O)[C@@H](OC)C(=O)[C@H](C)C[C@H](C)/C=C/C=C/C=C/1C,Potency,JEG-3,inactive
same,Potency,OV90,inactive
same,Potency,PA-1,inactive
same,Potency,Tov-21-G,inactive
same,Potency,Tov112D,inactive
O=C(O)[C@@H]1C[C@H]2C[C@@H](CCc3nn[nH]n3)CC[C@H]2CN1,Potency,JEG-3,inactive
same,Potency,OV90,inactive
same,Potency,PA-1,inactive
same,Potency,Tov-21-G,inactive
same,Potency,Tov112D,inactive
COc1ccc(CNC(=O)c2sc3nc(C)cc(C)c3c2N)cc1,Potency,JEG-3,inactive
same,Potency,OV90,inactive
same,Potency,PA-1,inactive
same,Potency,Tov-21-G,inactive
same,Potency,Tov112D,inactive
CC(C)c1cc(C(=O)N2CC[C@@H](NC(=O)C3CC3)C2)n[nH]1,Potency,JEG-3,inactive
same,Potency,OV90,inactive
same,Potency,PA-1,inactive
same,Potency,Tov-21-G,inactive
same,Potency,Tov112D,inactive
CC1=CCC2C(C)(C)CCC[C@]2(C)[C@@]12CC[C@](C)(CC(=O)O)O2 (some centres not stated),Potency,JEG-3,inactive
same,Potency,OV90,inactive
same,Potency,PA-1,inactive
same,Potency,Tov-21-G,inactive
same,Potency,Tov112D,inactive
C=C1C(=O)OC2C1C(O)CC1(C)C(O)CCC(C=O)C21 (configuration not stated),Potency,JEG-3,inactive
same,Potency,OV90,inactive
same,Potency,PA-1,inactive
same,Potency,Tov-21-G,inactive
same,Potency,Tov112D,inactive
CC(=O)c1ccc2c(c1)C(O)C(C(C)(C)O)O2 (configuration not stated),Potency,JEG-3,inactive
same,Potency,OV90,inactive
same,Potency,PA-1,inactive
same,Potency,Tov-21-G,inactive
same,Potency,Tov112D,inactive
Cc1ccc(S(=O)(=O)Nc2ccccc2N2CCCCC2)s1,Potency,JEG-3,inactive
same,Potency,OV90,inactive
same,Potency,PA-1,inactive
same,Potency,Tov-21-G,inactive
same,Potency,Tov112D,inactive
C[C@@]1(O)[C@H](O)[C@@H](CO)O[C@H]1n1ccc(N)nc1=O,Potency,JEG-3,inactive
same,Potency,OV90,inactive
same,Potency,PA-1,inactive
same,Potency,Tov-21-G,inactive
same,Potency,Tov112D,inactive
CC(C)N(CCCCOCC(=O)NS(C)(=O)=O)c1cnc(-c2ccccc2)c(-c2ccccc2)n1,Potency,JEG-3,inactive
same,Potency,OV90,inactive
same,Potency,PA-1,inactive
same,Potency,Tov-21-G,inactive
same,Potency,Tov112D,inactive
CC(=O)C=C=C1C(C)(C)CC(O[C@@H]2O[C@H](CO)[C@@H](O)[C@H](O)[C@H]2O)CC1(C)O (some centres not stated),Potency,JEG-3,inactive
same,Potency,OV90,inactive
same,Potency,PA-1,inactive
same,Potency,Tov-21-G,inactive
same,Potency,Tov112D,inactive
CO[C@H]1O[C@@H]2O[C@]3(C)CC[C@H]4[C@H](C)CC[C@@H]([C@H]1C)[C@@]24OO3,Potency,JEG-3,inactive
same,Potency,OV90,inactive
same,Potency,PA-1,inactive
same,Potency,Tov-21-G,inactive
same,Potency,Tov112D,inactive
CCCCOC(=O)NC(=O)C1c2ccccc2Oc2ccccc21,Potency,JEG-3,inactive
same,Potency,OV90,inactive
same,Potency,PA-1,inactive
same,Potency,Tov-21-G,inactive
same,Potency,Tov112D,inactive
Cc1ccc(Cc2c(C)nc3nc(SCC(=O)NCCN4CCNCC4)nn3c2C)cc1,Potency,JEG-3,inactive
same,Potency,OV90,inactive
same,Potency,PA-1,inactive
same,Potency,Tov-21-G,inactive
same,Potency,Tov112D,inactive
CC(=O)O[C@H]1C[C@@](O)(C(C)C)C2[C@@H](OC(=O)c3ccc(O)cc3)C[C@@]3(C)O[C@H]3C[C@]21C (some centres not stated),Potency,JEG-3,inactive
same,Potency,OV90,inactive
same,Potency,PA-1,inactive
same,Potency,Tov-21-G,inactive
same,Potency,Tov112D,inactive
CCN1CCN(Cc2ccc(NC(=O)c3ccc(C)c(NC(=O)c4cncc(-c5cccs5)c4)c3)cc2C(F)(F)F)CC1,Potency,JEG-3,25.1 µM (active)
same,Potency,OV90,12.6 µM (active)
same,Potency,PA-1,1.58 µM (active)
same,Potency,Tov-21-G,1.41 µM (active)
same,Potency,Tov112D,3.55 µM (active)
same,Potency,[1]; HiBiT,5.57 µM (active)
same,Potency,[1]; Viability,12.5 µM (active)
OCCc1ccc(O[C@@H]2O[C@H](CO)[C@@H](O)[C@H](O)[C@H]2O)cc1,Potency,JEG-3,inactive
same,Potency,OV90,inactive
same,Potency,PA-1,inactive
same,Potency,Tov-21-G,inactive
same,Potency,Tov112D,inactive
